Source: PubChem BioAssay

Assay: binders of probe aFSTL3 on microarray, primary screen, stem cell growth factor project, biochemical, small-molecule microarray, fluorescence 635/667 (AID 1064);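 further: measures binding of the biotinylated anti-FSTL3 antibody to printed compounds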
Settings: higher = more signal

SMILES	composite z-score
COCC(=C=CC[C@H](O)c1ccccc1OCCO)C[C@H](O)c1cc(Cl)cc(Cl)c1O	-0.417
C=CCC(OC(C)=O)[C@@H]1[C@@H](N(Cc2ccc(-c3ccccc3)cc2)C(=O)Cc2ccc(F)cc2)c2cc(OCCCO)ccc2N1C(=O)c1ccc(-c2ccccc2)cc1 (stereo partly drawn)	0.124
COCCOC(=O)N1C(=O)[C@@]2(c3cc(C#CC4=CCCCC4)ccc31)[C@H](c1ccc(O)cc1)N1[C@H](c3ccccc3)[C@H](c3ccccc3)OC(=O)[C@H]1[C@@H]2C(N)=O	-0.456
O=C1O[C@H](c2ccccc2)[C@H](c2ccccc2)N2[C@H]1[C@@H](C(=O)O)[C@]1(C(=O)Nc3ccc(C#CCCO)cc31)[C@H]2c1ccc(O)cc1	1.32
O=C(NCc1ccccc1)[C@@]1(Cc2ccccc2)N=C(c2ccc(OCCCO)cc2)O[C@H]1c1ccccc1	0.398
CCOC(=O)C[C@H]1[C@H](OC(=O)c2cc3ccccc3oc2=O)[C@@H](NC(=O)Cc2ccc(OC)cc2)c2cc(OCCCO)ccc2N1C(=O)c1ccccc1	-0.356
COc1ccc([Si](C)(C)[C@H]2[C@H](CCO)O[C@@]3(C(=O)N(C)c4c(Br)cc(C)cc43)[C@@H]2C)cc1	0.107
CN(C)C(=O)[C@@]1(Cc2ccccc2)N=C(c2ccc(OCCCO)cc2)O[C@H]1c1ccccc1N=[N+]=[N-]	0.0567
CC(=O)NCCCC[C@@H]1NC(=O)[C@@H]2C[C@H](C(=O)NCCCCCCNC(=O)CS)[C@H](c3cccc(OCCO)c3)N2C1=O	0.0659
CN(C)CCCNC(=O)[C@@]1(C)c2ccccc2C(=O)N(Cc2cc(F)cc(C(F)(F)F)c2)[C@H]1c1ccc(CO)cc1	-0.0117
O=C1C[C@]2(c3ccc([N+](=O)[O-])cc3)C(=O)N(CCN3CCOCC3)c3cc(CO)ccc3[C@H]2N1C1CCCCC1	0.526
COC(=O)C=C(CC(O)c1cccc(Cl)c1)OC (stereo not drawn)	1.55
COc1ccc(CCN2C(=O)[C@@]3(c4ccc([N+](=O)[O-])cc4)CC(=O)N(C4CCCCC4)[C@@H]3c3ccc(CO)cc32)cc1	-0.126
O=C1C2C=CC(C(O)C(c3ccccc3)c3ccccc3)N(n3cnnc3)C2C(=O)N1Cc1ccccc1 (stereo not drawn)	-0.148
O=C1c2ccccc2[C@@]2(Cc3ccccc3N(CCN3CCOCC3)C2=O)[C@H](c2ccc(CO)cc2)N1Cc1ccccc1	-0.0459
CC(C)(C)OC(=O)CC[C@]1(C(=O)NCC(O)CO)COC(c2ccc(OCCCO)cc2)=N1 (stereo partly drawn)	0.139
CN1C(=O)[C@]2(Cc3ccccc3)N=C(c3ccc(OCCCO)cc3)O[C@@H]2c2ccccc21	0.547
O=C1OCCC/C=C\[C@H]2OC34C=CCN(Cn5nnc6ccccc65)C(=O)[C@H]3N(CCO)C(=O)[C@@H]4C12 (stereo partly drawn)	-0.335
CC(C)C(=C=CC[C@@H](O)c1ccccc1OCCO)CCO	-0.386
N#Cc1ccc(NN2C(C(O)c3c(F)cccc3Cl)C=CC3C(=O)N(c4ccccc4)C(=O)C32)cc1 (stereo not drawn)	0.394
COC(=O)[C@@]1(Cc2ccccc2)[C@H]2c3cc(C(=O)N4CCCC4)n(Cc4cccc5ccccc45)c3C[C@H]2CN1C(=O)c1ccccc1	1.79
COCC(=C=CC[C@@H](O)c1ccccc1OCCO)C[C@@H](O)c1cc(Cl)cc(Cl)c1O	-0.685
C=CCOC(=O)[C@@H]1[C@H]2C(=O)O[C@H](c3ccccc3)[C@H](c3ccccc3)N2[C@H](c2ccc(OCCOC(=O)[C@@H]3C[C@@H]4C(=O)N[C@@H](Cc5ccccc5)C(=O)N4[C@@H]3c3ccc(O)cc3)cc2)[C@@]12C(=O)Nc1ccc(I)cc12	-0.219
C[C@@H]1ON(c2cccc(C(=O)OC(C)(C)C)c2)[C@H](c2ccc(Br)cc2)[C@H]1C(=O)N1C(=O)OC[C@H]1Cc1ccccc1	-0.532
O=C1OCCC=C[C@H]2OC34C=CCN(CCN5CCOCC5)C(=O)[C@H]3N(CCCCCCO)C(=O)[C@@H]4C12 (stereo partly drawn)	-0.174
C=CC[C@@]1(C(N)=O)N=C(c2ccc(OCCCO)cc2)O[C@@H]1c1ccccc1CN=[N+]=[N-]	0.626
C=CCOC(=O)[C@H]1[C@@H]2C(=O)O[C@@H](c3ccccc3)[C@@H](c3ccccc3)N2[C@@H](c2ccc(OCCOC(=O)[C@H]3C[C@H]4C(=O)N[C@@H](CC(C)C)C(=O)N4[C@H]3c3ccc(O)cc3)cc2)[C@]12C(=O)Nc1ccc(I)cc12	-0.921
CCCCN1CC=CC23O[C@@H]4/C=C\CCC(C)OC(=O)C4[C@H]2C(=O)N(CCCCCO)[C@@H]3C1=O (stereo partly drawn)	0.141
